# Source: PubChem BioAssay AID488896 (Broad Institute, 2010)
# The whole screen tested about 320,000 compounds, of which about 3,100 (0.97%) were called active. This is one part of a sample in which actives are shown more often than they occur. A number with no mark means an inactive call.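 How the source made its calls: active means mean replicate inhibition of at least 70% and a set share of replicates each scoring 70 or more; inconclusive means meets just one of the two criteria; inactive means fails both criteria.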
# Target: Scavenger receptor class B member 1 (Mus musculus) (UniProt Q61009)
# Sequence (Q61009 whole entry, looked up): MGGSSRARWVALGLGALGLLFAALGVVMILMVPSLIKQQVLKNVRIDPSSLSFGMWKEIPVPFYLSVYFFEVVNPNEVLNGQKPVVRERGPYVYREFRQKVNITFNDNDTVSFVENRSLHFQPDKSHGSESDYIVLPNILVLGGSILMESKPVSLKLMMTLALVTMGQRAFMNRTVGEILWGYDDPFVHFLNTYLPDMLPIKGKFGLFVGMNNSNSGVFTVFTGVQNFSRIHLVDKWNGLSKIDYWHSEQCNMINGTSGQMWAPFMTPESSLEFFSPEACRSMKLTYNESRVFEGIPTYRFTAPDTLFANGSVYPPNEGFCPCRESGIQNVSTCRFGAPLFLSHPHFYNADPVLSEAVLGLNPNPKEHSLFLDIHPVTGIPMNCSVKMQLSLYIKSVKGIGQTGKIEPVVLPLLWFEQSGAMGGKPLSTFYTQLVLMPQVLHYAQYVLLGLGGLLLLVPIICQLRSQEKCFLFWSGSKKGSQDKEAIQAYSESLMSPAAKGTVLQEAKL
# Assay: inhibitors of SR-BI mediated HDL lipid uptake, primary screen, ldlA[mSR-BI] cells, fluorescence, single point (AID 488896);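 further: 0% = median of neutral control wells and 100% = median of positive control wells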
# Conditions: ldlA[mSR-BI] CHO cells, DiI-HDL uptake fluorescence, 3 h; at 12.5 µM; active compounds read high
row,SMILES,inhibition
1,CCOc1cc(NC(=O)c2ccccn2)c(OCC)cc1NC(=O)c1ccc(OC)cc1,72.3% (active)
2,CCCCCCC(=O)Nc1nc(C)c(-c2csc(Nc3cccc(OC)c3)n2)s1,87.2% (active)
3,COc1cccc(NC(=O)CN2CCN(c3nc(-c4cccc(OC)c4)cs3)CC2)c1,19.1%
4,COc1ccc(/C=C/C(=O)OCC(=O)N2CCN(S(=O)(=O)c3ccc(C)cc3C)CC2)cc1OC,71.9% (active)
5,CCc1ccc(C(=O)C(C)OC(=O)CN2C(=O)NC3(CCCC3)C2=O)cc1 (stereo not given),-13.5%
6,CCC(=O)c1ccc(OC(=O)/C=C/c2cc(OC)c(OC)c(OC)c2)cc1,48.6%
7,CCOc1ccc(NC(=O)Nc2cc(C)ccc2OC)cc1,10.4%
8,CC1=C(C)CC(C(=O)NNC(=O)c2ccccc2O)C(C(=O)O)C1 (stereo not given),13.9%
9,COc1ccc2[nH]c3c(c2c1)CCN1C(=O)C(CC(=O)NCCc2ccccn2)C[C@H](C(=O)N2CCOCC2)[C@@]31C (stereo not given in full),-24.1%
10,CC1=NN(C(=O)c2ccc(Br)cc2)C(O)(c2ccccc2)C1 (stereo not given),88.2% (active)
11,COc1cc(/C=C/C2=CC(C)(C)NC(=S)N2)cc(OC)c1OC,26.3%
12,Cc1ccc(OC(=O)CCC(=O)Nc2ccc(Br)cc2)cc1,-15.2%
13,CC1CCCN(C(=O)Cn2c(=O)oc3cc(S(=O)(=O)N4CCCCC4C)ccc32)C1 (stereo not given),-29.3%
14,NC(=O)C1(Nc2ccc(-c3ccccc3)cc2)CCCC1,1.01%
15,CCOc1ccc(C(C)=O)cc1COC(=O)CN1C(=O)NC2(CCCC2)C1=O,28.5%
16,Cc1nc(Nc2ccccc2C)c2cnn(C)c2n1,-3.29%
17,Cc1ccc(S(=O)(=O)N2CCN(C(=O)COC(=O)c3c(C)cc(C)cc3C)CC2)c(C)c1,20.4%
18,O=C(NCC1CCCCC1)NCC1CCCCC1,-12.9%
19,c1ccc(C(=NNc2nc3ccccc3s2)c2ccccn2)cc1,40.5%
20,Cc1cccc(C)c1OC(=O)CSc1nnc(-c2ccccc2)o1,-9.02%

row,SMILES,inhibition
1,Cc1cn(C2CC(O)C(CO)O2)c(=O)n(CCCc2ccccc2)c1=O (stereo not given),2.76%
2,O=C(Nc1c(Br)cc2c(c1Br)Cc1ccccc1-2)C(F)(F)F,23.8%
3,O=S(=O)(Cc1ccc(Cl)cc1Cl)c1ccc(Cl)cc1,15.8%
4,O=C(N/N=C/c1ccccc1O)/C(=C/c1ccccc1)CCO,24.8%
5,O=C(O)c1ccc(NN=CC2=C(N3CCOCC3)/C(=C/c3ccccc3)CC2)cc1,-13%
6,O=S(=O)(O)c1cc2onnc2c2ccccc12,-15.5%
7,COc1ccc(-c2csc(Cc3nc(O)cs3)n2)cc1,56.2%
8,N#C/C(=C\c1ccccc1C(F)(F)F)C(=O)Nc1ccccc1F,-32.2%
9,c1ccc2c(c1)OC1OC2Oc2ccccc21,-7.46%
10,COc1cc(/C=N/NC(=O)Nc2ccccc2)ccc1OCCOc1ccccc1C,71.4% (active)
11,CC1=NN(C(=O)c2ccccc2Br)C(O)(c2cccnc2)C1 (stereo not given),-13.8%
12,O=C(Nc1ccccc1)Oc1cccc2cccnc12,-13.2%
13,N#C/C(=C\C1=C(N2CCOCC2)C(=C\c2ccccc2)/CC1)C(=O)Nc1ccccc1F,83.9% (active)
14,CC(C)c1ccc(C=NNc2ccc([N+](=O)[O-])cn2)cc1,-2.92%
15,O=C1CC[C@@H]2CC3(C[C@@H]4CCN1[C@H]24)Nc1cc([N+](=O)[O-])ccc1NC3=NC1CCCCC1 (stereo not given in full),1.95%
16,Cc1cccc(NC(=O)c2sc3nc4c(c(-c5ccco5)c3c2N)CCC4)c1,77.8% (active)
17,COc1ccc(CNCCCn2cnc3c(OCc4ccccc4)ncnc32)cc1,-7.17%
18,O=C(NCC1(N2CCCCC2)CCCCC1)c1cccc(S(=O)(=O)Nc2ccccc2Cl)c1,-8.99%
19,COc1ccccc1N1CCN(C(=O)c2cc3c(-c4ccc(Cl)cc4)nn(C)c3s2)CC1,58.4%
20,O=C(CSc1nnc(N2CCOCC2)n1-c1cccc(F)c1)N1CCN(c2ccccn2)CC1,0.884%

row,SMILES,inhibition
1,CCC(C(=O)OCC(=O)Nc1ccc(C(=O)Nc2ccc(OC)cc2)cc1)c1ccccc1 (stereo not given),79.1% (active)
2,CCOC(=O)COc1ccc([N+](=O)[O-])cc1,-24.5%
3,O=C(O)c1ccc(/C=N/NC(=O)c2ccc(Br)cc2)cc1,-48.4%
4,O=C(COC(=O)c1ccc(O)cc1O)NC(=O)c1ccccc1,-38.7%
5,COc1ccc(CC(=O)Nc2nc(-c3ccc(F)c(F)c3)cs2)cc1OC,29.1%
6,CCOc1cc(N2CCOCC2)c(OCC)cc1NC(=O)c1ccc(C)s1,37%
7,CC(=O)Nc1ccc(-c2csc(NC=C3C(=O)OC(C)(C)OC3=O)n2)cc1,4.07%
8,COc1cc(/C=C/c2ccc(/C=C/c3cc(OC)c(OC)c(OC)c3)cc2)cc(OC)c1OC,51.2%
9,COC(=O)c1cc(Oc2ccc(S(=O)(=O)N3CCOCC3)cc2[N+](=O)[O-])cc(C(=O)OC)c1,70.8% (active)
10,CC(C)(C)C(=O)Nc1ccc(C(=O)N/N=C/c2ccccc2OC(=O)c2ccc(Cl)cc2Cl)cc1,94.1% (active)
11,Cc1nc(-c2ccc(F)cc2)c(CC(=O)N(C)CC(=O)Nc2c(C)cccc2C)s1,-10.6%
12,CCCC(=O)N1CCN(c2nnc(-c3ccc(C)cc3)c3ccccc23)CC1,76.8% (active)
13,Cc1cccc(C(=O)Nc2ccccc2N2CCN(c3ccc(F)cc3)CC2)c1,74.9% (active)
14,CSCCC(NC(=O)COc1ccccc1)C(=O)N1CCN(c2cccc(C(F)(F)F)c2)CC1 (stereo not given),13.3%
15,COc1cc(NC(=O)COc2ccccc2Cl)ccc1NC(=O)C(C)C,49.8%
16,COc1ccc(OC)c(NC(=O)CC(Cc2ccccc2OC)C(=O)O)c1 (stereo not given),-10.9%
17,CN1CCC(N(C)C(=O)c2ccc(Cl)c(S(=O)(=O)Nc3ccc(Cl)cc3)c2)CC1,-12%
18,CCCCN1CC(CO)Oc2cccc(F)c2S1(=O)=O (stereo not given),-10.7%
19,O=C1CC(c2ccccc2)C(=O)N2C(=O)CC(c3ccccc3)C(=O)N12 (stereo not given),-16.5%
20,CC(C)Cc1nnc(N)s1,-10.1%
